HEK293 tox = cytotoxicity counter-screen for GLP-1 receptor inverse agonists. Potency, µM (top dose mostly 38.3 µM), without a hit: top-dose activity change, negative = inhibition, actives largely listed as inhibitors. 410,000 compounds, 0.13% hits. HEK293 cAMP-luciferase reporter cells, luminescence, 24 h. AID 624418;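 note: loss of luciferase light is scored as toxicity; potency is the fitted concentration of half-maximal effect; % is set by controls: 0 for no effect and ±100 for the full control effect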
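To flag toxic compounds, the library was rerun on cells for 24 hr at 37 deg C and 5% CO2. Viability-linked luminescence was captured 12 min after adding luciferase detection reagent.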
GLP-1R agonist = agonists of human GLP-1 receptor. P43220. HEK293 GLP-1R CRE-luciferase, luminescence, 4-6 h; cells express a hypersensitive GLP-1R form. Potency, µM (top dose mostly 45.6 µM), inactives show top-dose activation, hits mostly activators. 380,000 compounds, 0.007% hits. AID 624172; note: potency is the fitted concentration of half-maximal effect; % of control where 0% means no effect
LDHA block = blocks human lactate dehydrogenase A; P00338; purified LDHA, NADH/diaphorase-resazurin fluorescence; active compounds read low; activity change, % (values are at about 110 or 230 µM); 480,000 compounds, 0.15% hits; AID 1347041; in the data active = activity change below about -30%; inconclusive = mostly about -25% to -30%;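 note: plate controls were DMSO wells for no effect and wells without enzyme for full effect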
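Remaining NADH was detected by diaphorase (0.133 mg/mL) converting 37 µM resazurin to fluorescent resorufin, read at 0 and 20 minutes. The preceding 5-minute room-temperature reaction used 2 nM LDHA, 0.2 mM sodium pyruvate and 0.06 mM NADH at pH 7.4.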
GLP-1R inv ag = inverse agonists of human GLP-1 receptor. HEK293 GLP-1R CRE-luciferase, luminescence, 24 h; GLP-1R form is constitutively active. Potency, µM (top dose mostly 38.3 µM), without a hit: at the highest dose activity change, negative = inhibition, usual class: inhibitors. 410,000 compounds, 1.6% hits. AID 624417; note: potency is the fitted concentration of half-maximal effect; % is set by controls: 0 for no effect and ±100 for the full control effect; nearly all actives have a fitted effect of over 55% in size
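Inverse agonists were sought by their lowering of basal cAMP reporter luciferase output in HEK293 cells stably carrying constitutively active human GLP-1R, after 24 h compound treatment.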
p53 reactivation = re-activators of mutant p53; H1299 p53-A138V BP100-luciferase reporter, luminescence, 24 h; Potency, µM (top dose mostly 92.2 µM), without a hit: at the highest dose activity change, positive = activation, actives largely listed as activators; 320,000 compounds, 0.063% hits; note: potency is the fitted concentration of half-maximal effect; % of control where 0% means no effect; nearly all actives have a fitted effect of over 45% in size
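p53-null H1299 cells stably carrying temperature-sensitive p53-A138V and a BP100-luciferase reporter were pinned with compounds (4-point, 1:5 series) and held 24 hrs at 37 deg C. Luminescence was read 10 min after detection reagent.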
ClpP mod = qHTS Assay for Activators of ClpP. 340,000 compounds, 1.9% hits. AID 651965, 2013. Potency, µM (doses to about 57.5 µM), for inactives: at the highest dose activity change, negative = active. purified B. subtilis ClpP, FRET peptide cleavage, 20 min. ATP-dependent Clp protease proteolytic subunit (Bacillus subtilis (strain 168)), P80244; active = well fitted falling curve with a large enough effect; inconclusive = small, poorly fitted or top-dose-only effect; inactive = no such curve, though single readings can be large or run the other way; note: potency is the fitted concentration of half-maximal effect; the source files actives as falling curves though it sought activators and does not explain the sign; nearly all actives have a fitted effect of over 65% in size
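FRET quenching reversal measured ClpP activation: 10 microg/mL B. subtilis ClpP at pH 8 with the FRET-FV decapeptide, read at 430 nm after 320 nm excitation. The 20-min minus 0-min signal was scaled between DMSO/no-enzyme wells and ADEP (5.8 microM final).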
* hit, by the source's call; i = inactive; ? = inconclusive; / = no result given. A selection: hits, their analogues and other compounds. The true share with any hit is near 2.9%. Unless noted, calls come from the whole dose curve; as a rule, active = well fitted curve in the direction sought with a large enough effect; inconclusive = small, poorly fitted or top-dose-only effect, or another doubt; inactive = no such curve, though single readings can be large; an effect the other way counts as inactive or inconclusive.

SMILES	HEK293 tox	GLP-1R agonist	LDHA block	GLP-1R inv ag	p53 reactivation	ClpP mod
COC(=O)c1oc2ccc(OC)cc2c1N	0%	-7%	0	48%	?	16µM*
COCCNC(=S)N(C)[C@H]1C[C@H]2c3cc(-c4ccccc4)ccc3CCN2C(=O)[C@H]1[C@H](C)O	-11%	16%	-32*	17%	/	-2%
COc1ccccc1C(=O)NC(=O)CSc1nc(C)cs1	-1%	7%	-2	21%	8%	28µM*
COc1ccc(N2CCN(C(=O)CN(c3ccccc3)S(=O)(=O)c3ccc(OC)cc3)CC2)cc1	1%	-11%	0	0%	-1%	-2%
CCN(C(=O)Cc1cccs1)c1nnc(-c2cc(OC)c(OC)c(OC)c2)s1	-20%	9%	-4	-14%	-14%	22µM*
Cc1ccc(C(C)C)c(OCc2ccc(-c3nnco3)cc2)c1	?	7%	1	32%	-6%	-1%
CCN1CCN(CCOc2cccc(Oc3ccccc3)c2)CC1	-17%	6%	-33*	?	2%	-1%
CC(C)COc1ccc(C(=O)N2CCCCC2CCN2CCCCC2)cc1 (centres undefined)	-8%	/	0	?	/	-2%
CC(C)Cc1nnc(NC(=O)CCC(=O)NCCc2ccccc2)s1	-6%	8%	-9	20%	11%	-2%
CCSc1nc(C)cc(C)c1S(=O)(=O)c1ccccc1C	-3%	-27%	2	8.9µM*	-1%	-3%
COc1cccc2sc(Nc3nnc(-c4ccccc4Cl)o3)nc12	?	6%	-11	?	?	?
O=C1CCCc2nc3ccccc3c(-c3ccccc3)c21	/	/	-2	/	/	/
Cc1cccc(OCC(=O)OCC(=O)N(CC(C)C)c2c(N)n(Cc3ccccc3)c(=O)[nH]c2=O)c1C	4%	0%	1	-1%	0%	1%
COc1ccc(Nc2cc(C)c3cc(NC(=O)COc4cccc(C)c4)ccc3n2)cc1	-12%	-5%	-2	10µM*	/	?
CCOC(=O)c1ccccc1Nc1nc2ccc(C)cc2n2nnnc12	3%	/	-1	4%	/	-1%
C/C(=N\NC(=S)Nc1c(C)cccc1C)c1ccc(O)cc1	?	16%	-7	10µM*	-2%	-2%
COCCn1ccc2c(OCC(=O)NCc3ccc(C)cc3)cccc2c1=O	-9%	16%	-4	14%	-2%	28µM*
Cc1c(O)c(CN2CCCC2)cc2c3c(c(=O)oc12)CCC3	i	-8%	-4	-7%	3%	?
COc1cccc(NC(=O)C(OC(=O)/C=C/c2ccc3c(c2)OCO3)c2ccccc2)c1 (centres undefined)	-2%	-1%	0	?	2%	32µM*
COc1ccc(/C=C/C(=O)c2ccc(C)c([N+](=O)[O-])c2)cc1O	?	-45%	11	-94%	?	-3%
CCN=C1S/C(=C\c2cn(CC)c3ccccc23)C(=O)N1CC	-9%	14µM*	-2	?	7%	/
O=C(c1ccco1)N1CCN(c2nc3c(Cl)cccc3s2)CC1	-1%	/	-9	-6%	/	-2%
O=c1[nH]c(=O)n(C(c2ccccc2)(c2ccccc2)c2ccccc2)cc1N(CCO)CCO	7%	-1%	0	10µM*	/	-1%
CN(c1ccccc1)S(=O)(=O)c1ccc(NC(=O)c2ccc(-c3ccccc3)cc2)cc1	-13%	-18%	2	-28%	4%	25µM*
NS(=O)(=O)c1ccc(NC(=O)c2cc(-c3cccs3)nc3ccccc23)cc1	14%	0%	-4	1%	-5%	?
SMILES	HEK293 tox	GLP-1R agonist	LDHA block	GLP-1R inv ag	p53 reactivation	ClpP mod
COc1cc(S(=O)(=O)n2ccc(C)n2)c(OC)cc1Cl	7%	3%	6	3%	1%	1%
COc1ccc(-n2c(CC3C(=O)Nc4ccc(C)cc43)nc3ccccc3c2=O)cc1 (centres undefined)	-1%	/	0	-7%	/	-1%
CC(C)(C)c1ccc(C(=O)N2CCC(=O)N([C@H](COCc3ccccc3)Cc3ccccc3)CC2)cc1	?	-4%	3	10µM*	/	1%
CCOC(=O)c1ccc(N2C(=O)c3[nH]nc(-c4ccc(C)cc4)c3C2c2cccs2)cc1 (centres undefined)	?	-5%	-8	8.9µM*	/	10%
O=C(NNC(=S)NC1CCCCC1)c1sc2ccccc2c1Cl	-1%	-23%	-7	-30%	17%	17%
CC(=O)Nc1cccc(NC(=O)C2CCCN2C(=O)Nc2ccc(Cl)cc2)c1 (centres undefined)	-4%	19%	-16	9%	-7%	0%
c1ccc2c(c1)-c1cccc3cncc-2c13	12%	15%	0	3%	/	2%
Cc1cc(C)n(CC(O)Cn2c(C)c(C)c3ccccc32)n1 (centres undefined)	-15%	3%	-10	?	-5%	32µM*
CCOC(=O)c1ccc(NC(=S)NC(=O)COc2ccccc2)cc1	-6%	-6%	-7	8%	19%	-1%
CC(=O)C1=C(c2ccccc2)N(C(C)=O)n2c(nnc2C2CCCCC2)S1	-1%	/	2	13µM*	/	0%
Clc1ccc(CO/N=C/c2c(-c3ccccc3)nc3n2CCS3)c(Cl)c1	6%	7%	1	?	-3%	35µM*
CCCCCCN(C(=O)CCCN1C(=O)NC(c2ccc(-c3ccccc3)cc2)C(C(=O)OCc2ccccc2)=C1C)C(C)C(=O)NCCCC (centres undefined)	-10%	9%	-2	11µM*	0%	-5%
Cc1ccc(-c2nc(CSCC(=O)NCCCOC(C)C)c(C)o2)cc1	/	/	3	/	/	/
O=C(CSc1nnc(CNC(=O)C23CC4CC(CC(C4)C2)C3)n1-c1ccc(F)cc1)Nc1ccc(F)cc1	-21%	-7%	-3	?	-25%	1%
Fc1ccc(Nc2nc(SCc3ccc(Cl)cc3)nc3ccccc23)cc1	2%	/	-6	?	/	35µM*
COc1ccc(-n2nc3c(N4CCCC(C(=O)NCc5ccccc5C)C4)nnc(C)c3c2C)cc1 (centres undefined)	?	/	-7	?	/	28µM*
Cc1cc(C(=O)N/N=C/c2cccc(OC(=O)c3cccc(Br)c3)c2)n[nH]1	-19%	-5%	-9	13%	1%	0%
CCCCN1CC(COCc2ccccc2)Oc2cccc(Oc3ccc(OC)cc3)c2S1(=O)=O (centres undefined)	13%	-1%	0	?	/	-4%
Cc1ccc(C)c(S(=O)(=O)c2nnn3c2nc(NCc2cccs2)c2sccc23)c1	-4%	/	-1	?	/	28µM*
